CTSL1 counter = Fasciola hepatica cathepsin L1 inhibitors, primary screen, counter-screen for PFM18AAP inhibitor project, biochemical, QFRET, fluorogenic peptide substrate; recombinant F. hepatica cathepsin L1, Z-Leu-Arg-MCA fluorescence; inhibition, % at 5.96 µM; hit rate 0.49% among 300,000;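 active = inhibition above the mean of all tested compounds plus 3 SD, set per screening campaign, cut at about 17% in these data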
Rpn11 block = Rpn11 (PSMD14) deubiquitinase inhibitors, primary screen, biochemical, fluorescence polarization, uHTS. AID 588493, 2011. 26S proteasome non-ATPase regulatory subunit 14 (Homo sapiens), O00487. hit rate 0.59% among 360,000. human 26S proteasome, Ub4-pepOG fluorescence polarization; 20S core pre-blocked with epoxomicin. inhibition, % at 20 µM;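 active = inhibition at 20 µM, scaled to each plate's controls, above about 33%, limit read from the data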
Target sequence (O00487 whole entry, looked up): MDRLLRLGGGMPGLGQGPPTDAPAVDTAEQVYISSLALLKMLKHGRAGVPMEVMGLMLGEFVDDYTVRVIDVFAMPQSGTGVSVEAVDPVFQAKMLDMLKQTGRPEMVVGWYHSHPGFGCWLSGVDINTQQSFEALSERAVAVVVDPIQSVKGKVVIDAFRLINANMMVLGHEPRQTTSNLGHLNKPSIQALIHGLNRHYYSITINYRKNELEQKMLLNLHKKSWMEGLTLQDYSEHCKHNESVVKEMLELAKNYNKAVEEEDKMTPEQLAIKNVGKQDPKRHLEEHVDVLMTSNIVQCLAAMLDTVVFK
CendR NRP1 mod = modulators of CendR peptide binding to NRP-1, primary screen, biochemical, fluorescence polarization, uHTS; FAM-RPARPAR peptide binding to NRP-1; Neuropilin-1 (Homo sapiens), O14786; hit rate 0.85% among 360,000; AID 602438, 2012; inhibition, % at 25 µM;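 active = inhibition or corrected inhibition above about 18%, plus a signal ratio from 0.5 to 1.5, limit read from the data, passing the limit was not always enough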
PHOSPHO1 block = PubChem AID 1565; Phosphoethanolamine/phosphocholine phosphatase (Homo sapiens), Q8TCT1; recombinant PHOSPHO1, absorbance phosphatase assay; inhibition, % at 13.3 µM; hit rate 1.1% among 290,000; in the data active = inhibition above about 60%
Target sequence (Q8TCT1 whole entry, looked up): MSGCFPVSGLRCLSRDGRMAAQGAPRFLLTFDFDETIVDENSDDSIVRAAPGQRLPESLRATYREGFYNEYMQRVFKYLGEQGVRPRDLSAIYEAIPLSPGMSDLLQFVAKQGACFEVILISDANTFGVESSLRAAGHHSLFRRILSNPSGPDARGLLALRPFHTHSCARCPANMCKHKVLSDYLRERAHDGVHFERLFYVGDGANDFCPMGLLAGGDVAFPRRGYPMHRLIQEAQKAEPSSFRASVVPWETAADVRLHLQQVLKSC
TPT1 inhibitor = Candida albicans TPT1 enzyme inhibitors, primary screen, biochemical, fluorescence polarization. inhibition, % at 5 µM. hit rate 0.81% among 300,000. recombinant caTPT1, FP RNA substrate dephosphorylation. tRNA 2'-phosphotransferase TPT1 (Candida albicans SC5314);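 active = inhibition above the mean of all tested compounds plus 3 SD, set per screening campaign, cut at about 24% in these data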
HNF4A DNA FP = change in binding of human HNF4A to DNA, primary screen, biochemical, fluorescence polarization, FITC-DNA. hit rate 0.3% among 360,000. Hepatocyte nuclear factor 4-alpha (Homo sapiens), P41235. AID 1224865, 2016. activity change, % at 10 µM. 1 h; in the data active = activity change above about 30%, passing the limit was not always enough
Rpn11 inh conf = Rpn11 (PSMD14) deubiquitinase inhibitors, confirmation, biochemical, fluorescence polarization, single concentration. purified human 26S proteasome, Ub4-pepOG fluorescence polarization; proteasome pretreated with epoxomicin. inhibition, % at 20 µM. shares compounds with Rpn11 block. hit rate 29% among 1,900. AID 602318, 2012
MMP-2 inh = MMP-2 enzyme inhibition, confirmation, counter-screen for RPN11 inhibitor project, biochemical, fluorescence, single concentration; shares compounds with Rpn11 block; recombinant MMP-2, FRET peptide cleavage fluorescence; inhibition, % at 20 µM; hit rate 4% among 1,900; AID 602330, 2012;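 note: human MMP-2 activated beforehand with APMA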
Thrombin inh = bovine thrombin protease inhibition, confirmation, counter-screen for Rpn11 inhibitor project, biochemical, fluorescence polarization, single concentration; shares compounds with Rpn11 block; bovine thrombin cleavage of Ub4-pepOG; inhibition, % at 20 µM; hit rate 13% among 1,900; AID 602333, 2012;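 active = mean inhibition at least 40% at 20 µM, or signal 3 deviations below plate average, so some actives read negative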
HNF4A confirm = change in HNF4A binding to DNA, retest, confirmation, biochemical, fluorescence polarization, FITC-DNA | activity change, % at 12.5 µM | 1 h | shares compounds with HNF4A DNA FP | AID 1224897, 2016 | hit rate 99% among 210; call rule not given here
A number is an active result. A selection: hits, their analogues and other compounds. The true share with any hit is near 3.3%. Cut-off read from the data, not from the text of the source, unless noted: active = inhibition above about 40%; inactive = the rest.

What do the screens show for `CCN(CC)C(=O)CSc1nnc(-c2ccccc2)c(-c2ccccc2)n1`?
CTSL1 counter: inactive; Rpn11 block: inactive; CendR NRP1 mod: inactive; PHOSPHO1 block: inactive; TPT1 inhibitor: inactive; HNF4A DNA FP: inactive

What do the screens show for `Cc1cc(=O)nc2c3ccccc3n(CC(=O)NCCC3=CCCCC3)n12`?
CTSL1 counter: inactive; Rpn11 block: inactive; CendR NRP1 mod: inactive; PHOSPHO1 block: inactive; TPT1 inhibitor: inactive; HNF4A DNA FP: inactive

What do the screens show for `C=CCNc1nc(-c2sc(NC(=O)CC)nc2C)cs1`?
CTSL1 counter: inactive; Rpn11 block: inactive; CendR NRP1 mod: inactive; PHOSPHO1 block: inactive; TPT1 inhibitor: inactive; HNF4A DNA FP: inactive

Results for CCS(=O)(=O)C1=NSC2=NC(=O)/C(=C\c3ccc(OC(=O)c4ccco4)c(OC)c3)C(=N)N21 ?
CTSL1 counter: inactive; Rpn11 block: 118; CendR NRP1 mod: inactive; PHOSPHO1 block: inactive; TPT1 inhibitor: inactive; HNF4A DNA FP: 44; Rpn11 inh conf: inactive; MMP-2 inh: inactive; Thrombin inh: inactive; HNF4A confirm: 59

How did COc1cc(/C=C2/SC(=S)N(C)C2=O)ccc1OC(=O)c1ccco1 do in these assays?
CTSL1 counter: inactive; Rpn11 block: inactive; CendR NRP1 mod: inactive; PHOSPHO1 block: inactive; TPT1 inhibitor: inactive; HNF4A DNA FP: 49; HNF4A confirm: 37

What do the screens show for `CCN(CC)C(=O)[C@H]1CC(CC(=O)NCCCn2ccnc2)C(=O)N2CCc3c([nH]c4ccccc34)[C@]12C` (some centres undefined)?
Rpn11 block: inactive; CendR NRP1 mod: inactive; HNF4A DNA FP: inactive

Results for CC1=CC=CC2=NC(=O)CC(C)(C(=O)O)N12 (centres undefined) ?
CTSL1 counter: inactive; Rpn11 block: inactive; CendR NRP1 mod: inactive; PHOSPHO1 block: inactive; TPT1 inhibitor: inactive; HNF4A DNA FP: inactive

How did CCCC(C(=O)NCCC(C)C)N(Cc1ccccc1Cl)C(=O)c1snc(C(N)=O)c1N (centres undefined) do in these assays?
CTSL1 counter: inactive; Rpn11 block: inactive; CendR NRP1 mod: inactive; PHOSPHO1 block: inactive; TPT1 inhibitor: inactive; HNF4A DNA FP: inactive

Results for COc1ccc(/C=C2\SC(=S)N(CCC(=O)NC3=NCCS3)C2=O)cc1OC ?
CTSL1 counter: inactive; CendR NRP1 mod: inactive; PHOSPHO1 block: inactive; TPT1 inhibitor: inactive; HNF4A DNA FP: 53; HNF4A confirm: 77

Results for O=C(/C=C\Nc1ccc2c(c1)OCO2)c1ccc2c(c1)OCO2 ?
CTSL1 counter: inactive; Rpn11 block: 38; CendR NRP1 mod: inactive; PHOSPHO1 block: inactive; TPT1 inhibitor: inactive; HNF4A DNA FP: 81; Rpn11 inh conf: inactive; MMP-2 inh: inactive; Thrombin inh: inactive; HNF4A confirm: 85

How did CSc1nsc(/C=C/Nc2ccc(F)cc2)c1C#N do in these assays?
CTSL1 counter: inactive; Rpn11 block: 64; CendR NRP1 mod: inactive; PHOSPHO1 block: inactive; TPT1 inhibitor: inactive; HNF4A DNA FP: 51; Rpn11 inh conf: inactive; MMP-2 inh: inactive; Thrombin inh: inactive; HNF4A confirm: 46

Results for CC(=O)Nc1ccc(C(=O)Nc2cccc(-c3cnc4ccccc4n3)c2)cc1 ?
Rpn11 block: active; CendR NRP1 mod: inactive; PHOSPHO1 block: inactive; HNF4A DNA FP: 48; Rpn11 inh conf: inactive; MMP-2 inh: inactive; Thrombin inh: inactive; HNF4A confirm: 60

How did CCOc1ccc(/C=C2\SC(=S)N(C(C(=O)O)c3ccccc3)C2=O)cc1OC (centres undefined) do in these assays?
CTSL1 counter: inactive; Rpn11 block: inactive; CendR NRP1 mod: inactive; PHOSPHO1 block: inactive; TPT1 inhibitor: inactive; HNF4A DNA FP: inactive

Results for COc1cc([N+](=O)[O-])ccc1-c1ccc(/C=N/NC(=O)OC(C)(C)C)o1 ?
CTSL1 counter: inactive; CendR NRP1 mod: inactive; PHOSPHO1 block: inactive; TPT1 inhibitor: inactive; HNF4A DNA FP: inactive

What do the screens show for `CCCCn1c(/N=C/c2ccc(N(C)C)cc2)nc2ccccc21`?
CTSL1 counter: inactive; Rpn11 block: 52; CendR NRP1 mod: inactive; PHOSPHO1 block: inactive; TPT1 inhibitor: inactive; HNF4A DNA FP: 49; Rpn11 inh conf: 72; MMP-2 inh: inactive; Thrombin inh: 59; HNF4A confirm: 81

What do the screens show for `CN1C=CC(=CC=C2C=CC(=O)C=C2)C=C1`?
CTSL1 counter: inactive; Rpn11 block: 82; CendR NRP1 mod: inactive; PHOSPHO1 block: inactive; TPT1 inhibitor: inactive; HNF4A DNA FP: 54; Rpn11 inh conf: 43; MMP-2 inh: inactive; Thrombin inh: inactive; HNF4A confirm: 48

How did CS(=O)(=O)c1cc([N+](=O)[O-])c(Sc2nc3ccccc3[nH]2)c([N+](=O)[O-])c1 do in these assays?
CTSL1 counter: inactive; Rpn11 block: inactive; CendR NRP1 mod: inactive; PHOSPHO1 block: inactive; TPT1 inhibitor: inactive; HNF4A DNA FP: inactive

How did CN1/C(=C\P(=O)(N(C)C)N(C)C)C(C)(C)c2ccccc21 do in these assays?
CTSL1 counter: inactive; Rpn11 block: 60; CendR NRP1 mod: inactive; PHOSPHO1 block: inactive; TPT1 inhibitor: inactive; HNF4A DNA FP: 39; Rpn11 inh conf: inactive; MMP-2 inh: inactive; Thrombin inh: inactive; HNF4A confirm: 43

Results for COc1ccc(-c2ccc3c(c2)S(=O)(=O)c2cccc(C(=O)NC4CCCC4)c2C3=O)cc1OC ?
Rpn11 block: 78; CendR NRP1 mod: inactive; HNF4A DNA FP: 51; Rpn11 inh conf: inactive; MMP-2 inh: inactive; Thrombin inh: inactive; HNF4A confirm: 57

What do the screens show for `Cc1cccc(N(Cc2cc3ccccc3[nH]c2=O)C(=O)c2cccs2)c1`?
CTSL1 counter: inactive; Rpn11 block: inactive; CendR NRP1 mod: inactive; PHOSPHO1 block: inactive; TPT1 inhibitor: inactive; HNF4A DNA FP: inactive

How did N#CCC(=O)Nc1ccc(C(=O)OCC(=O)NC(=O)NCc2ccco2)cc1 do in these assays?
Rpn11 block: 45; CendR NRP1 mod: inactive; HNF4A DNA FP: 34; Rpn11 inh conf: inactive; MMP-2 inh: 41; Thrombin inh: inactive; HNF4A confirm: 40
